Several values for one entry are separate records, joined by “and”; a condition that tells them apart may be missing. Equal values may be shown once. Screen size: about 5,500 compounds; about 2,000 (36%) were called active. About 18% were inconclusive and are not listed. No stated cut-off is given here; in the data, active means normalized growth mostly below about 0.91 (no sharp cut-off); inconclusive means no clear call, values can overlap the other calls; inactive means mostly above about 0.92. The list shows a part of the results.
Experiment: chemical genetic growth profiling, strain panel (AID 1159580);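 further: tested at 20 µM; growth read once vehicle control cultures reached saturation at 30 °C; 1 = growth at the plate median or of vehicle wells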
Settings: S. cerevisiae deletion strains, growth OD
[1] = locus YBR229C, strain ROT2, stronger effect = lower value
[2] = locus YDL101C, strain DUN1, stronger effect = lower value
[3] = locus YDR150W, strain NUM1, stronger effect = lower value
[4] = locus YHR030C, strain SLT2, stronger effect = lower value
[5] = locus YJR043C, strain POL32, stronger effect = lower value
[6] = locus YJR075W, strain HOC1, stronger effect = lower value
[7] = locus YLR039C, strain RIC1, stronger effect = lower value
[8] = locus YLR262C, strain YPT6, stronger effect = lower value
[9] = locus YPL241C, strain CIN2, stronger effect = lower value

Measured: normalized growth

CC1(C)CC23C(=O)CCC(O)C2(C)CCC13 (stereo not drawn)
inactive: locus YAL021C, strain ccr4, stronger effect = lower value 0.956 | locus YAL026C, strain drs2, stronger effect = lower value 0.989 | locus YAL030W, strain snc1, stronger effect = lower value 0.979 | locus YBL061C, strain skt5, stronger effect = lower value 0.99 | locus YBR009C, strain hhf1, stronger effect = lower value 1.02 | locus YBR021W, strain FUR4, stronger effect = lower value 0.995 | locus YBR023C, strain chs3, stronger effect = lower value 0.993 | locus YBR171W, strain sec66, stronger effect = lower value 0.974 | [1] 1.01 | locus YBR231C, strain swc5, stronger effect = lower value 1.01 | locus YBR279W, strain paf1, stronger effect = lower value 0.987 | locus YCL011C, strain gbp2, stronger effect = lower value 0.979 | locus YCL016C, strain dcc1, stronger effect = lower value 0.967 | locus YCL029C, strain bik1, stronger effect = lower value 1 | locus YCL069W, strain vba3, stronger effect = lower value 0.984 | locus YCR088W, strain abp1, stronger effect = lower value 0.985 | locus YDL005C, strain med2, stronger effect = lower value 0.97 | locus YDL035C, strain GPR1, stronger effect = lower value 1.01 | locus YDL040C, strain nat1, stronger effect = lower value 0.991 | locus YDL074C, strain BRE1, stronger effect = lower value 1.05 | [2] 1.04 | locus YDL185W, strain tfp1, stronger effect = lower value 1.01 | locus YDL192W, strain arf1, stronger effect = lower value 1 | locus YDR001C, strain nth1, stronger effect = lower value 0.986 | locus YDR069C, strain doa4, stronger effect = lower value 0.967 | locus YDR101C, strain arx1, stronger effect = lower value 0.983 | locus YDR137W, strain rgp1, stronger effect = lower value 0.974 | [3] 1 | locus YDR159W, strain sac3, stronger effect = lower value 0.988 | locus YDR162C, strain NBP2, stronger effect = lower value 1.01 | locus YDR195W, strain ref2 0.957 | locus YDR297W, strain sur2, stronger effect = lower value 1.01 | locus YDR318W, strain mcm21, stronger effect = lower value 1 | locus YDR334W, strain swr1, stronger effect = lower value 0.978 | locus YDR335W, strain msn5, stronger effect = lower value 0.989 | locus YDR388W, stronger effect = lower value 1.02 | locus YDR392W, strain spt3, stronger effect = lower value 0.939 | locus YDR502C, strain sam2, stronger effect = lower value 1.03 | locus YEL003W, strain gim4, stronger effect = lower value 0.989 | locus YEL037C, strain rad23, stronger effect = lower value 0.981 | locus YEL061C, strain CIN8 (second series), stronger effect = lower value 0.985 | locus YER015W, strain faa2, stronger effect = lower value 0.989 | locus YER016W, strain bim1, stronger effect = lower value 0.961 | locus YER110C, stronger effect = lower value 1.03 | locus YER111C, strain swi4, stronger effect = lower value 0.971 | locus YER155C, strain BEM2 (second series), stronger effect = lower value 0.985 | locus YER155C, strain BEM2, stronger effect = lower value 1 | locus YER167W, strain BCK2, stronger effect = lower value 0.997 | locus YFR010W, strain ubp6, stronger effect = lower value 1 | locus YGL078C, strain dbp3, stronger effect = lower value 1.02 | locus YGL086W, strain mad1, stronger effect = lower value 1.01 | locus YGL167C, strain pmr1, stronger effect = lower value 0.976 | locus YGL173C, strain kem1, stronger effect = lower value 0.978 | locus YGL227W, strain vid30, stronger effect = lower value 0.983 | locus YGL240W, strain doc1, stronger effect = lower value 1.01 | locus YGL248W, strain PDE1, stronger effect = lower value 1.06 | locus YGL253W, strain hxk2, stronger effect = lower value 0.984 | locus YGR135W, strain pre9, stronger effect = lower value 1.08 | locus YGR252W, strain gcn5, stronger effect = lower value 1.05 | locus YHR013C, strain ard1, stronger effect = lower value 0.952 | locus YHR027C, strain rpn1, stronger effect = lower value 0.987 | [4] 1 and 1.03 | locus YHR079C, strain IRE1 (second series), stronger effect = lower value 1.01 | locus YHR079C, strain IRE1, stronger effect = lower value 1.04 | locus YHR094C, strain hxt1, stronger effect = lower value 1.01 | locus YHR129C, strain ARP1, stronger effect = lower value 1.01 | locus YHR142W, strain chs7, stronger effect = lower value 0.96 | locus YHR200W, strain rpn10, stronger effect = lower value 1.02 | locus YIL066C, strain RNR3, stronger effect = lower value 1.01 | locus YIL073C, strain SPO22, stronger effect = lower value 1.08 | locus YIL125W, strain kgd1, stronger effect = lower value 0.998 | locus YIR030C, strain dcg1, stronger effect = lower value 1.02 | locus YJL092W, strain hpr5, stronger effect = lower value 0.994 | locus YJL095W, strain BCK1 (second series), stronger effect = lower value 0.98 | locus YJL095W, strain BCK1, stronger effect = lower value 1.1 and 1.04 | locus YJL115W, strain asf1, stronger effect = lower value 0.97 | locus YJL129C, strain trk1, stronger effect = lower value 0.955 | locus YJL134W, strain LCB3, stronger effect = lower value 1.01 | locus YJL154C, strain vps35, stronger effect = lower value 0.969 | locus YJL164C, strain tpk1, stronger effect = lower value 0.997 | locus YJL166W, strain qcr8, stronger effect = lower value 1.01 | locus YJL168C, strain set2, stronger effect = lower value 0.996 | locus YJL187C, strain SWE1 (second series), stronger effect = lower value 1.05 | [5] 0.983 | locus YJR066W, strain TOR1, stronger effect = lower value 0.972 | [6] 1.03 | locus YKL009W, strain mrt4, stronger effect = lower value 1.03 | locus YKL068W, stronger effect = lower value 1 | locus YKL085W, strain MDH1 (second series), stronger effect = lower value 1.01 | locus YKL085W, strain MDH1, stronger effect = lower value 1.01 | locus YKL160W, strain elf1, stronger effect = lower value 0.974 | locus YKL190W, strain CNB1, stronger effect = lower value 1.01 | locus YKR001C, strain vps1, stronger effect = lower value 1.04 | locus YKR026C, strain gcn3, stronger effect = lower value 0.99 | locus YKR091W, strain srl3, stronger effect = lower value 0.989 | locus YLL001W, strain dnm1, stronger effect = lower value 0.99 | locus YLL026W, stronger effect = lower value 0.994 | locus YLL041C, strain sdh2, stronger effect = lower value 0.985 | locus YLR027C, strain aat2, stronger effect = lower value 0.992 | [7] 1.13 | locus YLR058C, strain SHM2, stronger effect = lower value 1.03 | locus YLR102C, strain apc9, stronger effect = lower value 1 | locus YLR113W, strain HOG1, stronger effect = lower value 1.03 | locus YLR221C, strain rsa3, stronger effect = lower value 1.01 | locus YLR258W, strain gsy2, stronger effect = lower value 0.984 | locus YLR262C, strain YPT6 (second series), stronger effect = lower value 1.01 | [8] 1.07 | locus YLR268W, strain sec22, stronger effect = lower value 0.995 | locus YLR320W, strain mms22, stronger effect = lower value 0.997 | locus YLR330W, strain CHS5, stronger effect = lower value 1.02 | locus YLR342W, strain FKS1 (second series), stronger effect = lower value 1.01 | locus YLR342W, strain FKS1, stronger effect = lower value 0.977 | locus YLR357W, strain rsc2, stronger effect = lower value 0.956 | locus YLR370C, strain arc18, stronger effect = lower value 0.981 | locus YLR371W, strain rom2, stronger effect = lower value 0.995 | locus YLR384C, strain iki3, stronger effect = lower value 0.952 | locus YLR418C, strain cdc73, stronger effect = lower value 1.05 | locus YML016C, strain PPZ1, stronger effect = lower value 1.02 | locus YML032C, strain rad52, stronger effect = lower value 1.01 | locus YML120C, strain ndi1, stronger effect = lower value 0.984 | locus YML124C, strain tub3, stronger effect = lower value 1 | locus YMR058W, strain fet3, stronger effect = lower value 0.987 | locus YMR078C, strain ctf18, stronger effect = lower value 1.02 | locus YMR125W, strain sto1, stronger effect = lower value 0.986 | locus YMR129W, stronger effect = lower value 0.981 | locus YMR205C, strain PFK2, stronger effect = lower value 0.999 | locus YMR223W, strain ubp8, stronger effect = lower value 1.02 | locus YMR231W, strain pep5, stronger effect = lower value 0.991 | locus YMR307W, strain GAS1, stronger effect = lower value 1.08 | locus YNL067W, strain RPL9B, stronger effect = lower value 1.03 | locus YNL071W, strain lat1, stronger effect = lower value 0.991 | locus YNL183C, strain NPR1, stronger effect = lower value 0.973 | locus YNL209W, strain ssb2, stronger effect = lower value 0.988 | locus YNL233W, strain BNI4, stronger effect = lower value 1.06 | locus YNL248C, strain rpa49, stronger effect = lower value 0.951 | locus YNL250W, strain rad50, stronger effect = lower value 1.02 | locus YNL271C, strain bni1, stronger effect = lower value 0.999 | locus YNL298W, strain CLA4, stronger effect = lower value 1.01 | locus YNL307C, strain MCK1, stronger effect = lower value 1.02 | locus YNL322C, strain KRE1 (second series), stronger effect = lower value 1 | locus YNR049C, strain mso1, stronger effect = lower value 0.972 | locus YNR052C, strain pop2, stronger effect = lower value 1.03 | locus YOL012C, strain htz1 1.22 | locus YOL147C, strain pex11, stronger effect = lower value 1.02 | locus YOR001W, strain rrp6, stronger effect = lower value 1.02 | locus YOR061W, strain CKA2, stronger effect = lower value 1.01 | locus YOR069W, strain VPS5, stronger effect = lower value 1.01 | locus YOR070C, strain gyp1, stronger effect = lower value 0.987 | locus YOR080W, strain dia2, stronger effect = lower value 0.981 | locus YOR083W, strain WHI5, stronger effect = lower value 0.979 | locus YOR106W, strain vam3, stronger effect = lower value 0.962 | locus YOR136W, strain idh2, stronger effect = lower value 1.01 | locus YOR144C, strain elg1, stronger effect = lower value 1.01 | locus YOR184W, strain ser1, stronger effect = lower value 0.994 | locus YOR231W, strain MKK1, stronger effect = lower value 1.05 | locus YOR265W, strain rbl2, stronger effect = lower value 1 | locus YOR270C, strain vph1, stronger effect = lower value 0.976 | locus YOR290C, strain snf2, stronger effect = lower value 0.977 | locus YOR316C, strain cot1, stronger effect = lower value 1.01 | locus YPL051W, strain arl3, stronger effect = lower value 0.987 | locus YPL078C, strain atp4, stronger effect = lower value 0.981 | locus YPL106C, strain sse1, stronger effect = lower value 0.97 | locus YPL240C, strain hsp82, stronger effect = lower value 1 | [9] 1.01 | locus YPL256C, strain CLN2, stronger effect = lower value 1.04 | locus YPR119W, strain clb2, stronger effect = lower value 1 | locus YPR141C, strain kar3, stronger effect = lower value 1 | locus YPR163C, strain tif3, stronger effect = lower value 1.01 | locus YPR167C, strain met16, stronger effect = lower value 1.03 | strain wtn01, stronger effect = lower value 0.984

Cc1cc(S(=O)(=O)NCCNc2nccc(C(F)(F)F)n2)c(C)cc1Cl
inactive: locus YAL013W, strain DEP1, stronger effect = lower value 1.01 | [1] 1.02 | locus YCL061C, strain MRC1, stronger effect = lower value 1.01 | [2] 1.01 | locus YDL134C, strain PPH21, stronger effect = lower value 0.998 | [3] 0.933 | locus YEL061C, strain CIN8, stronger effect = lower value 1.02 | locus YGR078C, strain PAC10, stronger effect = lower value 1 | locus YGR229C, strain SMI1, stronger effect = lower value 1.02 | [4] 0.957 | locus YHR087W, strain rtc3, stronger effect = lower value 1.01 | [5] 1.01 | [6] 1 | [7] 0.991 | locus YLR058C, strain SHM2 (second series), stronger effect = lower value 1.02 | locus YLR085C, strain ARP6, stronger effect = lower value 1.01 | [8] 1.01 | locus YML094W, strain GIM5, stronger effect = lower value 0.992 | locus YMR219W, strain ESC1, stronger effect = lower value 1.01 | locus YMR263W, strain SAP30, stronger effect = lower value 0.921 | locus YNL153C, strain GIM3, stronger effect = lower value 1.02 | locus YNL298W, strain CLA4 (second series), stronger effect = lower value 0.982 | locus YNL322C, strain KRE1, stronger effect = lower value 1.01 | locus YNR030W, strain Alg12, stronger effect = lower value 1.02 | locus YOL006C, strain TOP1, stronger effect = lower value 1.02 | locus YPL055C, strain LGE1, stronger effect = lower value 1.01 | [9] 1.06 | locus YPR135W, strain CTF4, stronger effect = lower value 0.966
